These results are taken from paper PMC7862700, “An all-to-all approach to the identification of sequence-specific readers for epigenetic DNA modifications on cytosine”.

This assay addresses T1, ELK4 (Homo sapiens, UniProt P28324-2 1-405).
T1 sequence: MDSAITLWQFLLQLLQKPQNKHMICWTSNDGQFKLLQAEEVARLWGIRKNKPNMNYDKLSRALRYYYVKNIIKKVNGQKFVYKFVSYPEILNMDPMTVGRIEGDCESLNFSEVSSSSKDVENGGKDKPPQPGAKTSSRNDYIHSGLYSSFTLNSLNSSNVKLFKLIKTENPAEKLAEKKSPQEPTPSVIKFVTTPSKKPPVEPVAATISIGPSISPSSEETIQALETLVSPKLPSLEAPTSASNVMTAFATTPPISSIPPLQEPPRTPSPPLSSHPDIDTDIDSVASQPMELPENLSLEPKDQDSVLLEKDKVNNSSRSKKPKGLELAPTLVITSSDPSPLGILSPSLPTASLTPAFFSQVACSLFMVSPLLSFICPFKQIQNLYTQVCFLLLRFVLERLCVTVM
Description: DAPPL (digital affinity profiling via proximity ligation, sequencing); 10 mM Tris-HCl pH 7.5, 50 mM NaCl, 1 mM DTT, 4% glycerol, room temperature, 30 min; GST-TFs on glutathione beads, 16-mer random dsDNA library, 0.1% formaldehyde crosslink after washing; high values mean tight binding. Conditions: protein: recombinant; tags: N-terminal GST; dsDNA, one strand shown. In short, it runs like this:
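Human transcription factors carrying a GST fusion were produced in yeast, bound to glutathione beads, tagged with DNA barcodes and pooled together with a tag-only sample. Each pool was held with 200 nmole of a random double-stranded 16-mer DNA library in Tris/NaCl/DTT/glycerol buffer for 30 min at room temperature, then washed, crosslinked in 0.1% formaldehyde, proximity-ligated with BsaI/T4 ligase (1 h, 37 °C), PCR-amplified and sequenced on an Illumina NextSeq500. Binding signal is the read frequency of each hexamer for a given factor divided by its frequency in the tag-only sample.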
GCTCTA: the binding signal is 1.07 fold enrichment (6-mer frequency, TF over GST control). As for TCCGGT, the figure is 3.14 fold enrichment (6-mer frequency, TF over GST control). Under ATTTTG stands 1.31 fold enrichment (6-mer frequency, TF over GST control). Consider CCCCTC, for which the binding signal is 1.5 fold enrichment (6-mer frequency, TF over GST control). As for ATGTTA, the figure is 1.23 fold enrichment (6-mer frequency, TF over GST control). TTGGTG: the binding signal is 1.44 fold enrichment (6-mer frequency, TF over GST control). Under TCCTCC stands 1.48 fold enrichment (6-mer frequency, TF over GST control).

Take TTTCGA: the binding signal was 1.5 fold enrichment (6-mer frequency, TF over GST control). As for CAAAAA, the figure is 1.13 fold enrichment (6-mer frequency, TF over GST control). Regarding TGCTTC, the binding signal was 2.01 fold enrichment (6-mer frequency, TF over GST control). For TCACTC, the binding signal was 1.34 fold enrichment (6-mer frequency, TF over GST control). Under ATACAA stands 1.08 fold enrichment (6-mer frequency, TF over GST control). Under TTTTGG stands 1.45 fold enrichment (6-mer frequency, TF over GST control); under TAACTG, 1.23 fold enrichment (6-mer frequency, TF over GST control); under CAATCT, 1.2 fold enrichment (6-mer frequency, TF over GST control).

As to ATTATT, the binding signal was 1.23 fold enrichment (6-mer frequency, TF over GST control). Under AGTGCT stands 1.37 fold enrichment (6-mer frequency, TF over GST control). Under TGGATG stands 1.23 fold enrichment (6-mer frequency, TF over GST control). Under TAATCT stands 1.4 fold enrichment (6-mer frequency, TF over GST control). With TGCTCC, the binding signal was 1.41 fold enrichment (6-mer frequency, TF over GST control). As for CTGGTT, the figure is 1.46 fold enrichment (6-mer frequency, TF over GST control); as for AATTAC, 1.27 fold enrichment (6-mer frequency, TF over GST control). Under TTAAGG stands 1.25 fold enrichment (6-mer frequency, TF over GST control); under ACTACG, 1.32 fold enrichment (6-mer frequency, TF over GST control); under CTATGC, 1.38 fold enrichment (6-mer frequency, TF over GST control). As for TCATCC, the figure is 1.24 fold enrichment (6-mer frequency, TF over GST control); as for GTATCT, 1.22 fold enrichment (6-mer frequency, TF over GST control). As for TCATTT, the binding signal is 1.37 fold enrichment (6-mer frequency, TF over GST control). As for CTCTCT, the figure is 1.74 fold enrichment (6-mer frequency, TF over GST control); as for AAGTTA, 1.19 fold enrichment (6-mer frequency, TF over GST control); as for ATCACC, 1.07 fold enrichment (6-mer frequency, TF over GST control). Consider ATCCTT, for which the binding signal is 1.77 fold enrichment (6-mer frequency, TF over GST control).

As for GGTATT, the binding signal is 1.14 fold enrichment (6-mer frequency, TF over GST control).

On to CATATA, for which the binding signal was 1.07 fold enrichment (6-mer frequency, TF over GST control). As for TACCTC, the figure is 1.36 fold enrichment (6-mer frequency, TF over GST control). ACGAAT: the binding signal was 1.2 fold enrichment (6-mer frequency, TF over GST control). Under AATTGC stands 1.29 fold enrichment (6-mer frequency, TF over GST control).

With TTAAAG, the binding signal is 1.18 fold enrichment (6-mer frequency, TF over GST control). Under CTATTC stands 1.32 fold enrichment (6-mer frequency, TF over GST control). Under TTTTGT stands 1.36 fold enrichment (6-mer frequency, TF over GST control).
